Assays:
U-2932 [1] = test: growth inhibition by drug alone (1 - RLU/untreated control) (fraction); higher = stronger inhibition; conditions: 177Lu-lilotomab satetraxetan 0 ug/ml
Summary of the method: (§1)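 Growth inhibition was calculated from RealTime-Glo RLU against untreated no-drug wells. Values equal 1 − RLU/mean of 48 untreated no-drug wells per plate, read daily from day 3 after 1 h at 37°C. RIVA and U-2932 cells, with or without 18 h pretreatment by a radiolabelled anti-CD37 antibody conjugate (~600 MBq/mg; 0.5 µg/ml RIVA, 1 µg/ml U-2932), were washed and plated at 3,000 cells/well on compound-printed plates at 10/100 nM (RIVA) or 10/1,000 nM (U-2932).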

RIVA [2] = test: as above; conditions: 177Lu-lilotomab satetraxetan 0 ug/ml
Summary of the method: as §1

U-2932 [3] = test: growth inhibition by drug plus 177Lu-lilotomab satetraxetan (1 - RLU/untreated control) (fraction); higher = stronger inhibition; conditions: 177Lu-lilotomab satetraxetan 1 ug/ml
Summary of the method: as §1

RIVA [4] = test: as above; conditions: 177Lu-lilotomab satetraxetan 0.5 ug/ml
Summary of the method: as §1

| SMILES | growth inhibition by drug alone (U-2932 [1]; 10 nM, time (day): 3) | growth inhibition by drug alone (U-2932 [1]; 10 nM, time (day): 4) | growth inhibition by drug alone (U-2932 [1]; 10 nM, time (day): 5) | growth inhibition by drug alone (U-2932 [1]; 10 nM, time (day): 6) | growth inhibition by drug alone (U-2932 [1]; 1000 nM, time (day): 3) | growth inhibition by drug alone (U-2932 [1]; 1000 nM, time (day): 4) | growth inhibition by drug alone (U-2932 [1]; 1000 nM, time (day): 5) | growth inhibition by drug alone (U-2932 [1]; 1000 nM, time (day): 6) | growth inhibition by drug alone (RIVA [2]; 10 nM, time (day): 3) | growth inhibition by drug alone (RIVA [2]; 10 nM, time (day): 4) | growth inhibition by drug alone (RIVA [2]; 10 nM, time (day): 5) | growth inhibition by drug alone (RIVA [2]; 10 nM, time (day): 6) | growth inhibition by drug alone (RIVA [2]; 100 nM, time (day): 3) | growth inhibition by drug alone (RIVA [2]; 100 nM, time (day): 4) | growth inhibition by drug alone (RIVA [2]; 100 nM, time (day): 5) | growth inhibition by drug alone (RIVA [2]; 100 nM, time (day): 6) | growth inhibition by drug plus 177Lu-lilotomab satetraxetan (U-2932 [3]; 10 nM, time (day): 3) | growth inhibition by drug plus 177Lu-lilotomab satetraxetan (U-2932 [3]; 10 nM, time (day): 4) | growth inhibition by drug plus 177Lu-lilotomab satetraxetan (U-2932 [3]; 10 nM, time (day): 5) | growth inhibition by drug plus 177Lu-lilotomab satetraxetan (U-2932 [3]; 10 nM, time (day): 6) | growth inhibition by drug plus 177Lu-lilotomab satetraxetan (U-2932 [3]; 1000 nM, time (day): 3) | growth inhibition by drug plus 177Lu-lilotomab satetraxetan (U-2932 [3]; 1000 nM, time (day): 4) | growth inhibition by drug plus 177Lu-lilotomab satetraxetan (U-2932 [3]; 1000 nM, time (day): 5) | growth inhibition by drug plus 177Lu-lilotomab satetraxetan (U-2932 [3]; 1000 nM, time (day): 6) | growth inhibition by drug plus 177Lu-lilotomab satetraxetan (RIVA [4]; 10 nM, time (day): 3) | growth inhibition by drug plus 177Lu-lilotomab satetraxetan (RIVA [4]; 10 nM, time (day): 4) | growth inhibition by drug plus 177Lu-lilotomab satetraxetan (RIVA [4]; 10 nM, time (day): 5) | growth inhibition by drug plus 177Lu-lilotomab satetraxetan (RIVA [4]; 10 nM, time (day): 6) | growth inhibition by drug plus 177Lu-lilotomab satetraxetan (RIVA [4]; 100 nM, time (day): 3) | growth inhibition by drug plus 177Lu-lilotomab satetraxetan (RIVA [4]; 100 nM, time (day): 4) | growth inhibition by drug plus 177Lu-lilotomab satetraxetan (RIVA [4]; 100 nM, time (day): 5) | growth inhibition by drug plus 177Lu-lilotomab satetraxetan (RIVA [4]; 100 nM, time (day): 6) |
| --- | --- | --- | --- | --- | --- | --- | --- | --- | --- | --- | --- | --- | --- | --- | --- | --- | --- | --- | --- | --- | --- | --- | --- | --- | --- | --- | --- | --- | --- | --- | --- | --- |
| CN(N=O)C(=O)N[C@@H](C=O)[C@@H](O)[C@H](O)[C@H](O)CO [Streptozotocin (Zanosar)] | -0.0672 | -0.049 | -0.0365 | 0.111 | -0.124 | -0.0755 | -0.109 | -0.156 | -0.263 | -0.268 | -0.296 | -0.472 | -0.291 | -0.295 | -0.308 | -0.376 | -0.0646 | -0.0512 | -0.0238 | 0.118 | -0.0995 | -0.0176 | -0.0119 | 0.0347 | 0.377 | 0.504 | 0.521 | 0.516 | 0.38 | 0.458 | 0.481 | 0.445 |
| Nc1nc(N)c(N=O)c(OCC2CCCCC2)n1 | -0.102 | -0.0718 | -0.059 | 0.0483 | -0.102 | -0.0762 | -0.0902 | -0.132 | -0.226 | -0.243 | -0.283 | -0.504 | -0.331 | -0.36 | -0.322 | -0.473 | -0.0542 | -0.0355 | -0.000656 | 0.134 | -0.0976 | -0.0168 | 0.00555 | 0.0733 | 0.229 | 0.419 | 0.456 | 0.476 | 0.322 | 0.426 | 0.43 | 0.399 |
| CCCCc1nc2cc(/C=C/C(=O)NO)ccc2n1CCN(CC)CC [SB939 (Pracinostat)] | 0.0917 | 0.0424 | -0.0359 | -0.128 | 0.935 | 0.941 | 0.959 | 0.973 | 0.107 | 0.0736 | 0.0778 | 0.0437 | 0.513 | 0.435 | 0.418 | 0.353 | 0.0531 | 0.113 | 0.137 | 0.186 | 0.95 | 0.96 | 0.973 | 0.982 | 0.656 | 0.663 | 0.693 | 0.699 | 0.817 | 0.85 | 0.868 | 0.876 |
| CC(C)(C)c1ccc(S(=O)(=O)/C=C/C#N)cc1 | 0.0951 | 0.0673 | -0.0262 | -0.0534 | 0.386 | 0.401 | 0.352 | 0.365 | -0.0115 | -1.37e-05 | -0.0516 | -0.202 | -0.0892 | -0.063 | -0.0854 | -0.195 | -0.0145 | 0.0216 | 0.0584 | 0.0727 | 0.517 | 0.565 | 0.534 | 0.533 | 0.438 | 0.555 | 0.567 | 0.581 | 0.452 | 0.513 |  |  |

Source: the supplement of paper PMC6897291
